For some of these results: Results with a measured potency or affinity are listed apart.
Assays:
Design in all cases: scale not given: direction of the effect not stated beside the values
[1] = molecular target: Protein translocase subunit SecA (Escherichia coli (strain K12)) (UniProt P10408); test: Assay to Identify E. coli SecA ATPase Inhibitors; type: functional; details: 30 µM
[2] = molecular target: T1, Ubiquitin-activating enzyme e1, putative (Leishmania donovani (strain BPK282A1)) (UniProt E9BSI1); test: Leishmania donovani Ubiquitin Activating Enzyme (LdE1); type: functional; details: 30 µM
T1 sequence (whole entry): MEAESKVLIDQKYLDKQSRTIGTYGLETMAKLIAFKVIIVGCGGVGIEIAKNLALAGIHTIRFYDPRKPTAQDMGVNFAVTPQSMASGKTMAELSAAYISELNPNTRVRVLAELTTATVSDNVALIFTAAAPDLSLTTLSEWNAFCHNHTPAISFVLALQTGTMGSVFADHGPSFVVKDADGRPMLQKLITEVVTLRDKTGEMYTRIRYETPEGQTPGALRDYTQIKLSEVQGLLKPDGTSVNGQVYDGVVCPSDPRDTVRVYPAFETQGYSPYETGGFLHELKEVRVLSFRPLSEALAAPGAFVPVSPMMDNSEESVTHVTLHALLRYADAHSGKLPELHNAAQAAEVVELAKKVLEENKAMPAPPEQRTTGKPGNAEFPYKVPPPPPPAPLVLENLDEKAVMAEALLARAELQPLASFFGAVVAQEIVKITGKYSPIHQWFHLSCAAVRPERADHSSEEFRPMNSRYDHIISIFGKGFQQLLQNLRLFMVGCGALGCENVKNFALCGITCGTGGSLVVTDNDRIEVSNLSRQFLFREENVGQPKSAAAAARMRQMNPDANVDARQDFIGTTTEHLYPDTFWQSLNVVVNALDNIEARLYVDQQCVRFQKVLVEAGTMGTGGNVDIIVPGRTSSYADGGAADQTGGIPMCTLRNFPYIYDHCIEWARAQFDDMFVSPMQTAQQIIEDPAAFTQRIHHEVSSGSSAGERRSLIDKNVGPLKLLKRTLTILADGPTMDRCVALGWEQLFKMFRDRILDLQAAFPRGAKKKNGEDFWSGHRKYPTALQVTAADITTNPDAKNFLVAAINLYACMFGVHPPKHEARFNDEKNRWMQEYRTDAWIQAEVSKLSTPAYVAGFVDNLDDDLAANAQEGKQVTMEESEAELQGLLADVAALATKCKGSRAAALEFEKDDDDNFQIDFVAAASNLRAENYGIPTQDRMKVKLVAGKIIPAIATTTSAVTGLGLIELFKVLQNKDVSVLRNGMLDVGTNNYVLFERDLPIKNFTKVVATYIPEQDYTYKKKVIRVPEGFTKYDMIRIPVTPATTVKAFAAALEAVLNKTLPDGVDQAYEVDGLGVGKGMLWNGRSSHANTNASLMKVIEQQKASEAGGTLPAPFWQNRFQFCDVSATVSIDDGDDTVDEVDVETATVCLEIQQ

[3] = molecular target: AMP-activated protein kinase, AMPK (Homo sapiens) (UniProt P54646+O43741+P54619+Q9UGJ0+Q9Y478+Q13131+Q9UGI9); test: AMP-dependent Kinase enzyme assay. An in vitro enzyme assay that detects ADP turnover that is directly proportional to AMPK activity. This uses naive AMPK that is activated during the assay with MK-8722; type: functional; details: 30 µM
[4] = molecular target: Sialic acid-binding Ig-like lectin 9 (Homo sapiens) (UniProt Q9Y336); test: Hs-Siglec9 ALPHAscreen SOP 20170721; details: 10 µM
Trypanosoma cruzi = test: Trypanosoma cruzi phosphomannomutase and mannose-1-phosphate guanylyltransferase assay; type: functional; details: 10 µM
[5] = molecular target: T2, Arginase-2, mitochondrial (Homo sapiens) (UniProt P78540); test: in vitro enzyme assay to detect the production of urea directly proportional to the activity of Arginase II; type: functional; details: 33.3 µM; also: in the data most compounds retested in dose-response had high values
T2 sequence (whole entry): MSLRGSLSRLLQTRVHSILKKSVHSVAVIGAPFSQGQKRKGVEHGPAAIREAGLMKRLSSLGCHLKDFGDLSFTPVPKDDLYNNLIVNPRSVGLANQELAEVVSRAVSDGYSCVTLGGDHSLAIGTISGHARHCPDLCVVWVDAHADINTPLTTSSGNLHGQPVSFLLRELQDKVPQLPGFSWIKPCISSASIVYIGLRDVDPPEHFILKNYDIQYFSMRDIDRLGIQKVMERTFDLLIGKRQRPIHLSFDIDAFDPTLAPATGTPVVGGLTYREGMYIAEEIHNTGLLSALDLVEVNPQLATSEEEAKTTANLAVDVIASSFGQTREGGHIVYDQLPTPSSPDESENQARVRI

[6] = molecular target: T3, Proteasome subunit beta (Trypanosoma cruzi) (UniProt O96673); test: Trypanosoma cruzi proteasome chymotrypsin-like activity (TcProtChymo) assay.; also: in the data most compounds retested in dose-response had high values; type: functional; details: 9.37 µM
T3 sequence (whole entry): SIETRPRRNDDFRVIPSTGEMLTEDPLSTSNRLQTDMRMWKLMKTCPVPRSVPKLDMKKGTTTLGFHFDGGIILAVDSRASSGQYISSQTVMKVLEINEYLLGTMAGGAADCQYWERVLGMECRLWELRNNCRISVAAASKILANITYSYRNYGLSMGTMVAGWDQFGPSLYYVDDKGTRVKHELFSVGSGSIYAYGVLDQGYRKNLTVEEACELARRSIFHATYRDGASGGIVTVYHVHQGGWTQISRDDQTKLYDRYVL

Homo sapiens = organism: Homo sapiens; test: To identify inhibition of the IFN signalling (Jak-Stat) pathway via expression of an eGFP reporter gene under the control of an IFN-stimulated response element (ISRE) containing MxA promoter.; type: functional; details: 30 µM
[7] = molecular target: T4, Tyrosyl-tRNA synthetase, putative (Trypanosoma cruzi (strain CL Brener)) (UniProt Q4DSP6); test: Trypanosoma cruzi tyrosyl tRNA synthetase (TcYRS) _High Tyrosine SOP; type: functional; details: 30 µM; also: in the data most compounds retested in dose-response had high values
T4 sequence (whole entry): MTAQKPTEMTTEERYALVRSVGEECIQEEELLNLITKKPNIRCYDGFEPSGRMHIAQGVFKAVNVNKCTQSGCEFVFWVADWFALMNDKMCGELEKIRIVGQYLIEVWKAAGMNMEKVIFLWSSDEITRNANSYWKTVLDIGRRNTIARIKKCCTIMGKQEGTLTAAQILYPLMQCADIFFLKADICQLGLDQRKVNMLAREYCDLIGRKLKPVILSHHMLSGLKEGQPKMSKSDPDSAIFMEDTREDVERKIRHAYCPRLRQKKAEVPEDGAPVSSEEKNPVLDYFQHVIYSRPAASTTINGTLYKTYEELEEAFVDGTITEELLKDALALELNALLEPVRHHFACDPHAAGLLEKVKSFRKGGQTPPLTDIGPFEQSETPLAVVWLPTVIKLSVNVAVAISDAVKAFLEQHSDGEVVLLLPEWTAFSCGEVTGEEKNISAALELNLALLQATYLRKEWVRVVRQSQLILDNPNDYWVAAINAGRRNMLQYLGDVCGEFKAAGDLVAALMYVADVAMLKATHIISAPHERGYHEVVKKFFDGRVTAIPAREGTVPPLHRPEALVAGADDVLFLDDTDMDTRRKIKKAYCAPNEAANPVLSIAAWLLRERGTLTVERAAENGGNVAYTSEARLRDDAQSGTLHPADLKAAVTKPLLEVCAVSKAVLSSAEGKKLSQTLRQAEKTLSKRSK

[8] = molecular target: T4, Tyrosyl-tRNA synthetase, putative (Trypanosoma cruzi (strain CL Brener)); test: Trypanosoma cruzi tyrosyl tRNA synthetase (TcYRS) SOP; type: functional; details: 30 µM
[9] = molecular target: Chromo domain-containing protein 1 (Saccharomyces cerevisiae (strain ATCC 204508 / S288c) (Baker's yeast)) (UniProt P32657); test: ScCHD-1 Enzyme Inhibition Assay; type: functional; details: 30 µM; also: in the data most compounds retested in dose-response had high values
Sequence of Chromo domain-containing protein 1 (Saccharomyces cerevisiae (strain ATCC 204508 / S288c) (Baker's yeast)) (P32657 whole entry, the tested form may be a part): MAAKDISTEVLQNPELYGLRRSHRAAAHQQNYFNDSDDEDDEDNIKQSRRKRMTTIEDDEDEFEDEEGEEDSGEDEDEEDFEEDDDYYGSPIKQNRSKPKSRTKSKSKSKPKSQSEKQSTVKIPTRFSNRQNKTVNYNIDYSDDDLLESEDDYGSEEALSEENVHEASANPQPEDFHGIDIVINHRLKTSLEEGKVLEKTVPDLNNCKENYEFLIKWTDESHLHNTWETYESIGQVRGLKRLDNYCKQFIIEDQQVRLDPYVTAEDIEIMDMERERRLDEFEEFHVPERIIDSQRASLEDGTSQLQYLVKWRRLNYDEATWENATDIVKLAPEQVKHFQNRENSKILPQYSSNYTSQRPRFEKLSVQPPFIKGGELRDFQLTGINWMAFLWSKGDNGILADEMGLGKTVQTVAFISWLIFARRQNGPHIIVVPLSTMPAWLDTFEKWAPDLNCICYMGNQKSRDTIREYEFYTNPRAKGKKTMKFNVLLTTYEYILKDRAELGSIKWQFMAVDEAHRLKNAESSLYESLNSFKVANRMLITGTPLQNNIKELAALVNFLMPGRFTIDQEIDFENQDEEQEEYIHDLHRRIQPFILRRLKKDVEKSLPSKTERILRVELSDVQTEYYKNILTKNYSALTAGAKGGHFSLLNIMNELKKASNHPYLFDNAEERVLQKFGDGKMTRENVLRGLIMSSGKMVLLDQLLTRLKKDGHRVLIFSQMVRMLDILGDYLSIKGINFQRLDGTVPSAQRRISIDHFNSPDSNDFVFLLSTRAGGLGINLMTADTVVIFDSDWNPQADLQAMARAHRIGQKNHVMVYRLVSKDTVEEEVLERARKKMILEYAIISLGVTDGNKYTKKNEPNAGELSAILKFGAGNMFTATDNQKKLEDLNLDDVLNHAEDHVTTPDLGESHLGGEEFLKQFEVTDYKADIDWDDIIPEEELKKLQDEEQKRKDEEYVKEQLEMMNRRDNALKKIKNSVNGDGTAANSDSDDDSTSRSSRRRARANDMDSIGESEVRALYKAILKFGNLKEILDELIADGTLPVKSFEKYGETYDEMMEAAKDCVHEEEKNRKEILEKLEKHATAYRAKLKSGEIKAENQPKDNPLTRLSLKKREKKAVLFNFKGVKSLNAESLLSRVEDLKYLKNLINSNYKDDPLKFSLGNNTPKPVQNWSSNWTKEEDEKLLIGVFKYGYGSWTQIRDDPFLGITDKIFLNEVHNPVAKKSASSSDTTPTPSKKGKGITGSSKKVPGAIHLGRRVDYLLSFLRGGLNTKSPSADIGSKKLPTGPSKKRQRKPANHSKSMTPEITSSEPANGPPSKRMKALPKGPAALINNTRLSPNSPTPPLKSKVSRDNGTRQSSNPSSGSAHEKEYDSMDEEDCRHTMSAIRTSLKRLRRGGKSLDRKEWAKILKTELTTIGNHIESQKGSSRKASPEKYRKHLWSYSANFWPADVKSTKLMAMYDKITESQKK

Sequence of Sialic acid-binding Ig-like lectin 9 (Homo sapiens) (Q9Y336 whole entry): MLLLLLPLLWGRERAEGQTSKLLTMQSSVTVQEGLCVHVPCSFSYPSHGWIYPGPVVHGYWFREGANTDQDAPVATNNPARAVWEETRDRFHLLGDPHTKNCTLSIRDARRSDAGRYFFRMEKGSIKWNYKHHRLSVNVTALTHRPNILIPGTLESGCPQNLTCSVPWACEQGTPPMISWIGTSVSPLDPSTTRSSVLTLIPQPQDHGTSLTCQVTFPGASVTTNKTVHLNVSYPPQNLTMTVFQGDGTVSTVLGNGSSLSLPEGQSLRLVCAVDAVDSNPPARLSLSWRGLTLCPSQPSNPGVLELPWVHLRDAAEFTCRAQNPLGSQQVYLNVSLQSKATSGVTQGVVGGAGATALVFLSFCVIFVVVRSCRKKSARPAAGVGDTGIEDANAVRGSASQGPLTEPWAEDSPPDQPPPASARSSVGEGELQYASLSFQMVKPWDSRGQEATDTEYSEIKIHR
Sequence of Protein translocase subunit SecA (Escherichia coli (strain K12)) (P10408 whole entry): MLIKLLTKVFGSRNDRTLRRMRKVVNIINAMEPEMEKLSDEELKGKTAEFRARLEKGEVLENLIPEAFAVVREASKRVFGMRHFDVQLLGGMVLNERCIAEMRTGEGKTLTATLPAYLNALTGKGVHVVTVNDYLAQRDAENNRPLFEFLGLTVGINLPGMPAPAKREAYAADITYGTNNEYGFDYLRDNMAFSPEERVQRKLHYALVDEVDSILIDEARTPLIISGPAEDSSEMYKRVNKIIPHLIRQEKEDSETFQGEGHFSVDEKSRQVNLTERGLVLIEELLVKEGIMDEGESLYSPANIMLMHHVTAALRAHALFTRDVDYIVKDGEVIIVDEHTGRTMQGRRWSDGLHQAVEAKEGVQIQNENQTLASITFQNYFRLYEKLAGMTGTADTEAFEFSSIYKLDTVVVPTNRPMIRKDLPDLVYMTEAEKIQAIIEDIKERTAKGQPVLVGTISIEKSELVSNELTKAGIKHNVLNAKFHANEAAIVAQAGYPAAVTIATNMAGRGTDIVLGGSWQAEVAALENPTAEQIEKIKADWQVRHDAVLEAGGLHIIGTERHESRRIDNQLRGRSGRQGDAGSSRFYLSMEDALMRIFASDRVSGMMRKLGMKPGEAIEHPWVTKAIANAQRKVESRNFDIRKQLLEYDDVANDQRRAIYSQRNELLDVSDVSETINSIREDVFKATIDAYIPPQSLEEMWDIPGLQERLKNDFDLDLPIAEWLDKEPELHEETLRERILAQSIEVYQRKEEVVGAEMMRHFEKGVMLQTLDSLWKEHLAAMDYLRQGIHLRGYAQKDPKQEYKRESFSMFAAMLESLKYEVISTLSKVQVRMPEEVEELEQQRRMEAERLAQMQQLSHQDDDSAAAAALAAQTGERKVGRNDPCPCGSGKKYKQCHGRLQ

SMILES | Percent Effect [1] [%] | Percent Effect [2] [%] | Percent Effect [3] [%] | Percent Effect [4] [%] | Percent Effect (Trypanosoma cruzi) [%] | Percent Effect [5] [%] | Percent Effect [6] [%] | Percent Effect (Homo sapiens) [%] | Percent Effect [7] [%] | Percent Effect [8] [%] | Percent Effect [9] [%]
Cc1ncnc2c1CCN(Cc1cccs1)CC2 | -2.76 | 8 | 10 | -1.57 | -6.18 | -55.7 | -1.2 | 10.4 | 8.33 | 7.5 | -6.96
Cc1oc(C)c(C(=O)NCc2ccccn2)c1C | -0.692 | 10.5 | -8.31 | 2.54 | -12.8 | 7.28 | 15.7 | 14 | 1.47 | 7.32 | -5.27
CCN1CC2(CCC1=O)CCN(C(=O)c1ccc(Cl)cc1O)CC2 | 0.161 | 12.5 | -4.82 | 5.1 | 4.37 | 25.6 | 4.56 | 19.3 | 4.21 | 15.4 | -5.87
Cc1cnc(CN(C)C2CCN(CC(=O)Nc3c(C)n[nH]c3C)C2)o1 (configuration not stated) | 3.19 | 20.2 | 14.2 | -1.23 | -9.54 | 6.84 | 6.63 | 33.5 | 5.42 | 8.86 | -4.79
COc1cccc2c1ccn2CCC(=O)N1CCCC(C(=O)O)C1 (configuration not stated) | -4.55 | 5.26 | -2.19 | -4.72 | -9.64 | 2.37 | 11.2 | 12.8 | -3.19 | 0 | -6.61
CCc1nnc(CNCC2CCCN2c2cccnn2)o1 (configuration not stated) | -2.1 | 0 | 0.161 | 4.6 | 2.78 | -2.4 | 5.57 | 3.42 | 8.33 | 11.1 | -4.05
c1ccc(CC2CCN(Cc3ccnc(-c4cccnc4)n3)CC2)cc1 | 0.966 | -4.05 | 9.39 | 1.78 | 0.198 | 1.16 | -1.56 | 18.1 | 4.3 | 6.49 | 7.16
CN(CCCC#N)C1CCCN(Cc2noc(C3CC3)n2)C1 (configuration not stated) | -1.64 | 15.3 | -17 | 7.77 | 0.68 | 5.74 | 12.8 | -4.02 | 4.21 | 7.69 | -5.25
CS(=O)(=O)c1ccc(CNCC2CCN(CCO)CC2)cc1 | -6.48 | 0 | -13.5 | 3.88 | -4.9 | -3.64 | 6.03 | 21.2 | -2.15 | -5 | -3.22
Cn1c(Cn2ccnc2)nnc1C1CCN(Cc2cccnc2N)CC1 | -2.31 | -9.72 | 1.79 | -9.15 | -2.62 | 3.53 | 9.12 | -8.94 | 2.1 | 2.56 | -3.65
Cc1ccccc1C1CCCN1C(=O)CN1CC2(CCNCC2)OC1=O (configuration not stated) | -4.66 | 8.11 | -3.53 | 12.1 | 6.76 | 0 | 13.1 | -1.19 | 4.76 | 9.76 | 87.8
Cn1c(CN2CCN(CC3CC3)CC2)nnc1C1CCC1 | -8.27 | 0 | -14 | 5.49 | -0.392 | -1.36 | 4.44 | -5.43 | -2.15 | 0 | -2.31
CCCC(=O)N1CCC(O)(Cn2c(CC)nc3ccccc3c2=O)CC1 | -1.08 | 17.6 | 21.5 | -2.15 | 3.16 | -1.16 | 9.2 | 17.3 | 4.3 | 3.9 | -6.13
CC(NC(=O)NCCCOC1CCCCC1)c1nncn1C (configuration not stated) | -0.354 | 2.7 | -2.09 | 21.6 | 4.18 | -1.29 | 16.2 | 5.68 | 3.96 | 25.6 | -7.07
Cc1noc(Cl)c1CCC(=O)N1CCN(c2ncccn2)CC1 | -1.95 | 10.5 | -1.41 | -4.66 | -11.1 | 5.75 | 7.02 | 21.6 | 5.42 | 13.6 | 1.74
O=C(NCCNc1ncccn1)N1CCSCC1 | -0.808 | 13.5 | -7.4 | 9.38 | 3.87 | -5.21 | 7.39 | 11.3 | 5.42 | 16.1 | -9.99
O=C(c1cccc(F)c1)N1CCOC(c2nc(-c3ncccn3)no2)C1 (configuration not stated) | -7.06 | 5.33 | 0.687 | -2.48 | -4.53 | -0.699 | 3.44 | 17.9 | 3.19 | 6.41 | -2.27
